Measured values from PubChem BioAssay (Tox21).
Records with an inconclusive call do not appear. Active and inactive are the calls of the source. Unless noted, the call rests on the fitted dose curve. Bridge positions count the residues as written; N and C are the ends. Square brackets hold non-standard residues; d marks the D form. Peptide text beside a SMILES is read from it. hArg = N=C(N)NCCCC[C@H](N)C(=O)O; Mpa = O=C(O)CCS

Columns and labels:
[1] = Nuclear factor erythroid 2-related factor 2/antioxidant responsive element (Nrf2/ARE) small molecule agonists: qHTS cell viability counter screen in human keratinocytes (AID 1919968; active means well fitted curve in the direction sought with a large enough effect in the repeat runs; an effect the other way counts as inactive or inconclusive; further: nearly all actives have a fitted effect of over 55% in size)
In short: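 Viability counter-screen: KeratinoSens reporter cells, DMSO-delivered compounds, 23 h at 37 C, CellTiter-Fluor fluorescence.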

[2] = Nuclear factor erythroid 2-related factor 2/antioxidant responsive element (Nrf2/ARE) small molecule agonists: luciferase reporter gene qHTS assay in human keratinocytes (AID 1919969); further: nearly all actives have a fitted effect of over 35% in size
[3] = target: KiSS-1 receptor (Homo sapiens) (UniProt Q969F8); experiment: Human kisspeptin (KISS1R) small molecule agonists, calcium flux assay in KISS1R-HEK293 cells (AID 1920064; active means well fitted curve in the direction sought with a large enough effect in the repeat runs; an effect the other way counts as inactive or inconclusive)
KiSS-1 receptor (Homo sapiens), sequence (Q969F8 whole entry, looked up): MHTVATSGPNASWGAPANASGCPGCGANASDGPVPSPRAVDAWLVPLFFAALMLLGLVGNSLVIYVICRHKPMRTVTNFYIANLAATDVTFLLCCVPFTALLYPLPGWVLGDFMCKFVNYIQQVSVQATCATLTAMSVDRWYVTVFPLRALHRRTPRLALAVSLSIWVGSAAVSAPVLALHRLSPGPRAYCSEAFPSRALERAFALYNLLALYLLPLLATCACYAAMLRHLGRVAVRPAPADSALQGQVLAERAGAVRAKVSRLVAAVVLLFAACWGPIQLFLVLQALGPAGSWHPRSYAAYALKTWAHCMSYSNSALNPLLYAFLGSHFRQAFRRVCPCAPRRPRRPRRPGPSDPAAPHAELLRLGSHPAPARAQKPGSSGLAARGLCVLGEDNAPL
In short: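 Intracellular calcium mobilization in KISS1R-HEK293 cells was recorded by fluorescence (Ex/Em 480/540) for 3 min following compound addition to cells pre-loaded 1 h with calcium dye.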

[4] = G protein-coupled receptor (GPCR) small molecule agonists, calcium flux assay: HEK293 wild type cell line counter screen (AID 1920065)
In short: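 In this agonist-mode screen, ATP is the positive control and DMSO the vehicle. Cells grow 18 h before a 1 h dye incubation at 37 C; signal is taken at Ex/Em 480/540 over 3 min.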

[5] = p53 small molecule agonists, cell-based qHTS assay with human liver microsomes: qHTS cell viability counter screen (AID 1963579); further: nearly all actives have a fitted effect of over 45% in size
In short: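 Seed p53RE-bla cells at 4,000 per well; incubate 5 h at 37 C; add compound, human liver microsomes and NADPH; incubate 16 h at 37 C; add CellTiter-Glo; after 30 min at room temperature, read luminescence.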

[6] = p53 small molecule agonists, cell-based qHTS assay with rat liver microsomes: qHTS cell viability counter screen (AID 1963580); further: nearly all actives have a fitted effect of over 45% in size; further: potency means the concentration at half of the fitted maximal effect
In short: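 Intracellular ATP, by CellTiter-Glo luminescence, defines viability. HCT-116 p53RE-bla cells, 4,000 per well, were compound-treated in the presence of rat liver microsomes and NADPH for 16 h at 37 C.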

[7] = p53 small molecule agonists, cell-based qHTS assay: qHTS cell viability counter screen (AID 1963581); further: nearly all actives have a fitted effect of over 45% in size
In short: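 Compounds are pinned onto HCT-116 p53RE-bla cells and left 16 h at 37 C. Following the reporter FRET read, ATP is quantified by CellTiter-Glo luminescence after 30 min at room temperature.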

[8] = target: 5-hydroxytryptamine receptor 2A (Homo sapiens) (UniProt P28223); experiment: 5-hydroxytryptamine receptor 2A (HTR2A) small molecule antagonists, cell-based qHTS assay (AID 1963586); further: nearly all actives have a fitted effect of over 45% in size; further: potency means the concentration at half of the fitted maximal effect
5-hydroxytryptamine receptor 2A (Homo sapiens), sequence (P28223 whole entry, looked up): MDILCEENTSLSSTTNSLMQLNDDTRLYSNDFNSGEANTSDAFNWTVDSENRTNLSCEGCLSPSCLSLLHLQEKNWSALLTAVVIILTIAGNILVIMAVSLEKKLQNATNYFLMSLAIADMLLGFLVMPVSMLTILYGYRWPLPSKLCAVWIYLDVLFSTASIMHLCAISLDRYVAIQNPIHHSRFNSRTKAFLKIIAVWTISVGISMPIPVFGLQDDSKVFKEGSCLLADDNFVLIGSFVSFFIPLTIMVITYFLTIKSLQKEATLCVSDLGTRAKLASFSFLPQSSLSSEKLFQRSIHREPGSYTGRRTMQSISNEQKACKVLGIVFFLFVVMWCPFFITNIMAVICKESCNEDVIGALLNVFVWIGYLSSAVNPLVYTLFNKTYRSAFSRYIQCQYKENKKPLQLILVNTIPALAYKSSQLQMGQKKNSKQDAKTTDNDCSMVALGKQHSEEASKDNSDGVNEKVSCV
In short: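 Antagonist-mode intracellular calcium assay: DOI (4 nM) added after 5 min compound pre-incubation at room temperature to dye-loaded HTR2A-CHO cells. Fluorescence followed for 3 min, sampled every second.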

[9] = target: 5-hydroxytryptamine receptor 2A (Homo sapiens) (UniProt P28223); experiment: 5-hydroxytryptamine receptor 2A (HTR2A) small molecule agonists, cell-based qHTS assay (AID 1963587); further: nearly all actives have a fitted effect of over 30% in size; further: potency means the concentration at half of the fitted maximal effect
In short: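 Kinetic calcium-flux fluorescence (2 min, 1 sec intervals) after compound addition in agonist mode. HTR2A-CHO cells were cultured 18 h, then dye-loaded 1 h at 37 C.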

[10] = target: Muscarinic acetylcholine receptor M1 (Homo sapiens) (UniProt P11229); experiment: Cholinergic receptor muscarinic 1 (CHRM1) small molecule antagonists, cell-based qHTS assay (AID 1963588); further: nearly all actives have a fitted effect of over 40% in size
Muscarinic acetylcholine receptor M1 (Homo sapiens), sequence (P11229 whole entry, looked up): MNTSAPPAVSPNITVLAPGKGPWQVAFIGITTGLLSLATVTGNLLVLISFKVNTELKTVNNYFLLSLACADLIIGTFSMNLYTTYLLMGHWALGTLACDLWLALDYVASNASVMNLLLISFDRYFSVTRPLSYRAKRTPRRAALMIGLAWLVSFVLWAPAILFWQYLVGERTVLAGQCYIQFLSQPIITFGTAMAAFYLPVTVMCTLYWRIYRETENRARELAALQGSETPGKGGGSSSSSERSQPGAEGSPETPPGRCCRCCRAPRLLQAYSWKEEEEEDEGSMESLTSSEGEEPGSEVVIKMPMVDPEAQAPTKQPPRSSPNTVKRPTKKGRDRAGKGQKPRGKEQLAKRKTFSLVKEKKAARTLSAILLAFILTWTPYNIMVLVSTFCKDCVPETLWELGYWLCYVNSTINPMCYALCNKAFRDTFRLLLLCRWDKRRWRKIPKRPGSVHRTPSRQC
In short: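 CHRM1-CHO calcium-flux assay, antagonist mode. Cells were seeded 18 h, dye-loaded 1 h at 37 C and given compound for 5 min at RT, then acetylcholine was added at 50nM. FDSS fluorescence was read 3 min; 15 concentrations, three runs.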

[11] = target: Muscarinic acetylcholine receptor M1 (Homo sapiens) (UniProt P11229); experiment: Cholinergic receptor muscarinic 1 (CHRM1) small molecule agonists, cell-based qHTS assay (AID 1963589); further: nearly all actives have a fitted effect of over 35% in size
In short: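 Stable CHRM1-CHO cells (human receptor) were incubated 18 h, dye-loaded for 1 h at 37 C and exposed to test compounds for agonist activity, with calcium-dependent fluorescence followed kinetically.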

[12] = cAMP Responsive Elements (CRE) small molecule agonists, cell-based qHTS assay (AID 1963590)
In short: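 FRET-based beta-lactamase readout (LiveBLAzer B/G, 2 h RT) quantified CRE activation in HEK 293T CRE-bla cells after 3 h treatment with DMSO-dissolved compounds.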

[13] = cAMP Responsive Elements (CRE) small molecule antagonists, cell-based qHTS assay (AID 1963591; active means well fitted inhibition curve with a large enough effect in the signal ratio in the repeat runs, not every such curve was filed as active; the % refers to the signal ratio)
In short: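 qHTS in CRE-bla HEK 293T cells: compound in DMSO, then 0.25 uM NKH477 (final), 3 h at 37 °C/5% CO2; beta-lactamase FRET read-out after 2 h substrate incubation.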

[14] = target: Beta-2 adrenergic receptor (Homo sapiens) (UniProt P07550); experiment: Adrenergic beta2 receptor (ADRB2) small molecule antagonists, cell-based qHTS assay (AID 1963592); further: nearly all actives have a fitted effect of over 50% in size; further: potency means the concentration at half of the fitted maximal effect; on activity change, negative = inhibition: series mostly up to about 92 µM
Beta-2 adrenergic receptor (Homo sapiens), sequence (P07550 whole entry, looked up): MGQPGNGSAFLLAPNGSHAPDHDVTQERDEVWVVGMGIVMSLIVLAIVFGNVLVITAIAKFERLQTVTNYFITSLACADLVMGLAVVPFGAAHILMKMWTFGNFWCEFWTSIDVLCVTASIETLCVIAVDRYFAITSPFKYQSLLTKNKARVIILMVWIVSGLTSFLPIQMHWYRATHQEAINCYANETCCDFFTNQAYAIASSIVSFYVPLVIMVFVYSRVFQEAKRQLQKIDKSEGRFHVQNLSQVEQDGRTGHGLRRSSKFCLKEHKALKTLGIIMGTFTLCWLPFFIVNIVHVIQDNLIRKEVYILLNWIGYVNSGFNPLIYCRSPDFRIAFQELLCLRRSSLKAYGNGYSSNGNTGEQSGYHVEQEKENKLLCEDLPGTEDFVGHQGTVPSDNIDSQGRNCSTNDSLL
In short: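 Cells (CHO, stable ADRB2 overexpression) incubated 18-20hr at 37C; compounds added from DMSO; agonist mix (1nM isoproterenol, 100uM IBMX, 25uM Ro-20-1724) added; 0.5hr RT; d2-cAMP and anti-cAMP-cryptate added; 1hr RT; 665/615 nm read.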

[15] = target: D(2) dopamine receptor (Homo sapiens) (UniProt P14416); experiment: Dopamine D2 receptor (DRD2) small molecule agonists, cell-based qHTS assay (AID 1963594); further: nearly all actives have a fitted effect of over 35% in size
D(2) dopamine receptor (Homo sapiens), sequence (P14416 whole entry, looked up): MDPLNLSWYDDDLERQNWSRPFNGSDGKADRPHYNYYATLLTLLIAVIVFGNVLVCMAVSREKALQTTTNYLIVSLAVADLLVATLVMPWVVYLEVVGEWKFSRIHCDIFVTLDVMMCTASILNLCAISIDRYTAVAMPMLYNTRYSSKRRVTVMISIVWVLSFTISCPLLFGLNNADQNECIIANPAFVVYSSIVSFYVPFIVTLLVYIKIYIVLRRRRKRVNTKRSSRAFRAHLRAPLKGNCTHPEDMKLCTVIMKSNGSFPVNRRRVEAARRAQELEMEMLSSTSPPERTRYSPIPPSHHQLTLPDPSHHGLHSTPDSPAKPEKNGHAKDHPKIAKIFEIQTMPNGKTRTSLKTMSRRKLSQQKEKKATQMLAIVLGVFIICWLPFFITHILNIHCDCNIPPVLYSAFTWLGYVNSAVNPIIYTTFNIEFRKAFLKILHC
In short: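 cAMP accumulation in DRD2-HEK293 cells measured by HTRF after 1 h detection; compounds added 10 min before NKH477 (200nM […]) forskolin-analogue stimulation, 30 min at room temperature, with Ro20-1724 present at 0.1 mM final.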

[16] = target: D(2) dopamine receptor (Homo sapiens) (UniProt P14416); experiment: Dopamine D2 receptor (DRD2) small molecule antagonists, cell-based qHTS assay (AID 1963595; active means well fitted inhibition curve with a large enough effect in the signal ratio in the repeat runs, with a control signal flat; the % refers to the signal ratio; further: potency means the concentration at half of the fitted maximal effect)
In short: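 HEK293 cells stably expressing DRD2 were preincubated with 0.1 mM Ro20-1724, then with compound for 10 min at room temperature. Cells were stimulated with 200 nM NKH477 plus 12 nM quinpirole for 30 min, and cAMP was read by HTRF.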

[17] = p53 small molecule agonists, cell-based qHTS assay with rat liver microsomes (AID 1963578)
In short: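 Fluorescence from a beta-lactamase reporter under a p53 response element was measured after cells had been incubated 16 h at 37 C with test compound and rat liver microsomes plus NADPH (0.5 mg/mL final each).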

[18] = target: Beta-2 adrenergic receptor (Homo sapiens) (UniProt P07550); experiment: Adrenergic beta2 receptor (ADRB2) small molecule agonists, cell-based qHTS assay (AID 1963593);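 further: CHO cells stably overexpressing human ADRB2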
In short: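 CHO cells stably over-expressing ADRB2 were plated overnight at 37C, then dosed with compounds plus a stimulation mix containing 100uM IBMX and 25uM Ro-20-1724 for 0.5hr at room temperature. cAMP was measured by HTRF competition, 1hr.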

[19] = p53 small molecule agonists, cell-based qHTS assay with human liver microsomes (AID 1963577)
In short: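 Cells carrying a p53-responsive bla reporter were rested 5 h (37 C, 5% CO2) before compound transfer. Human liver microsomes plus NADPH, 0.5 mg/mL final apiece, supplied metabolism during the 16 h 37 C exposure.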
On the % scale 0 is the no-effect control and ±100 the full control effect.

CCC(C)COC(C)=O (centres undefined)
inactive: Potency [1] | Potency [2] | Potency [3] | Potency [4] | Potency [5] | Potency [6] | Potency [7] | Potency [8] | Potency [9] | Potency [10] | Potency [11] | Potency [12] | Potency [13] | Potency [14] | Potency [15] | Potency [16]

C[C@@H](CN(C)C)CN1c2ccccc2Sc2ccccc21
inactive: Potency [1] | Potency [2] | Potency [3] | Potency [4] | Potency [17] | Potency [5] | Potency [6] | Potency [7] | Potency [9] | Potency [11] | Potency [12] | Potency [13]
active: Potency [8] 0.0041 µM | Potency [14] 29.8 µM | Potency [16] 1.68 µM

CCOC(=O)C(F)(F)F
inactive: Potency [1] | Potency [2] | Potency [3] | Potency [4] | Potency [5] | Potency [6] | Potency [7] | Potency [8] | Potency [9] | Potency [10] | Potency [11] | Potency [12] | Potency [13] | Potency [14] | Potency [18] | Potency [15] | Potency [16]

CCCc1c(OCCCOc2ccc(OCC(=O)O)cc2)ccc(C(C)=O)c1O
active: Potency [6] 40.8 µM | Potency [9] 54.9 µM
inactive: Potency [1] | Potency [2] | Potency [3] | Potency [4] | Potency [19] | Potency [8] | Potency [11] | Potency [14] | Potency [18] | Potency [15] | Potency [16]

NC(N)=NCCC[C@H](N)C(=O)O
inactive: activity change, negative = cytotoxicity [1] -4.64% [at 8.39 µM] | activity, positive = activation [2] -5.37% [at 8.39 µM] | activation [3] -0.0198% [at 6.97 µM] | activation [4] 2.23% [at 5.23 µM] | activity change, negative = cytotoxicity [5] -0.294% [at 5.99 µM] | activity change, negative = cytotoxicity [6] 1.88% [at 5.99 µM] | activity change, negative = cytotoxicity [7] -8.01% [at 5.99 µM] | activity, negative = inhibition [8] 19.6% [at 5.62 µM] | activation [9] 2.81% [at 7.02 µM] | activity, negative = inhibition [10] -1.41% [at 5.58 µM] | activation [11] -0.347% [at 6.97 µM] | activity change, negative = inhibition [13] -3.28% [at 8.39 µM] | activity change, negative = inhibition [14] 0.0181% [at 8.39 µM] | activation [15] -13.5% [at 8.39 µM] | activity change, negative = inhibition [16] 5.33% [at 8.38 µM]

NC(=O)[C@@H]1CSSCCC(=O)N[C@@H](CCCCN=C(N)N)C(=O)NCC(=O)N[C@@H](CC(=O)O)C(=O)N[C@@H](Cc2c[nH]c3ccccc23)C(=O)N2CCC[C@H]2C(=O)N1 ([Mpa][hArg]GDWPC-NH2; disulfide 1-7)
inactive: Potency [1] | Potency [2] | Potency [3] | Potency [4] | Potency [19] | Potency [5] | Potency [7] | Potency [12] | Potency [13] | Potency [14] | Potency [18] | Potency [15] | Potency [16]

Cc1ccc(C(=O)C(C)CN2CCCCC2)cc1 (centres undefined)
inactive: Potency [1] | Potency [2] | Potency [3] | Potency [4] | Potency [17] | Potency [5] | Potency [6] | Potency [7] | Potency [13] | Potency [15]
